Test results published in paper PMC7819943, “Rice protein-binding microarrays: a tool to detect cis-acting elements near promoter regions in rice”.
The full ranking holds about 35,000 sequences; the median of “fluorescence intensity (a.u.)” is about 10,000, and the highest 2% start at about 52,000. What follows is part of a selection rich in the highest values, with near analogues and random picks from the rest.

Molecular target: T1, OsWOX13 (Oryza sativa, UniProt Q5QMM3 1-267)
T1 sequence: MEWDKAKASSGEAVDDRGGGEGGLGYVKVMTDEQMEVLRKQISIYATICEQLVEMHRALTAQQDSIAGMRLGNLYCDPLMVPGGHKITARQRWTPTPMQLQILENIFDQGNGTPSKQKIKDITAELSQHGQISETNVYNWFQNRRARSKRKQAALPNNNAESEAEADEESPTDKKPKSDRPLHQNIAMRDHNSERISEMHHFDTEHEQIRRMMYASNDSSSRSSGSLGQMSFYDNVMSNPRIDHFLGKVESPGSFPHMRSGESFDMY
Test: protein-binding microarray (RPBM); PBS, 2% BSA, 51.3 ng/ul salmon testes DNA, 50 uM zinc acetate, 200 nM TF, 25 C, 1 h; high values mean tight binding
Conditions: protein: recombinant; tags: N-terminal polyhistidine and DsRed monomer fusion (pET32a); label: CyDye5-dUTP incorporated in the synthesized complementary strand; 3' TTTTT single-stranded linker to array surface; dsDNA, one strand shown
Outline: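 Using Ni–NTA, transcription factors fused N-terminally to polyhistidine and DsRed were purified after expression in E. coli BL21-CodonPlus. These were incubated at 200 nM with a blocked, double-stranded custom Agilent array for 1 h at 25 °C in a buffer containing 50 µM zinc acetate, and the array was washed. The binding signal is per-feature fluorescence intensity (arbitrary units) on an Axon 4000B scanner.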

Sequence	binding signal
TCCACTCAATCTTCTGTTTCTATTTCCCCGTAATCGAAGCCGGAGTCACCTAGTGCAG	4630 fluorescence intensity (a.u.)
GCCTTAATTGATTAACCGTGTAACATCTTCCTCACGCACCCGGAGTCACCTAGTGCAG	65500 fluorescence intensity (a.u.)
ACCCTCATCTCTTCTCCTGATTGAATTGTCTTCCTCAACCCGGAGTCACCTAGTGCAG	30400 fluorescence intensity (a.u.)
TTTAAATTGTAATCCTACTTGAACTCTTCTTTATTTTCTTCGGAGTCACCTAGTGCAG	6760 fluorescence intensity (a.u.)
CATTGAATGTTTGGACACTAATTATAAATATTAAACGTAGCGGAGTCACCTAGTGCAG	9090 fluorescence intensity (a.u.)
AATTTAATTAATGACAAATATAATTAGCTCTCTATCCAGGCGGAGTCACCTAGTGCAG	55500 fluorescence intensity (a.u.)
TTATTTATCAGTCTGATTTTATATAATGTAATATTATGCACGGAGTCACCTAGTGCAG	3150 fluorescence intensity (a.u.)
AAAATCACTGGATTAATTGATTGCGTCGTACTATCATTGCCGGAGTCACCTAGTGCAG	64600 fluorescence intensity (a.u.)
AGCCTAATTACGTCATGATTTGACAATGTAATGATACCGTCGGAGTCACCTAGTGCAG	53500 fluorescence intensity (a.u.)
ATCTAATCTTGAATTAAACTCACTATCAATTCCCACCATCCGGAGTCACCTAGTGCAG	4380 fluorescence intensity (a.u.)
CTCGAGGTCAAATCTTGATTAATTATGCTAATTAACGCGACGGAGTCACCTAGTGCAG	16800 fluorescence intensity (a.u.)
AATATTAGTATTAATTGATAAAAGTTCGTCACGCGAGTTACGGAGTCACCTAGTGCAG	18200 fluorescence intensity (a.u.)
AGGAGAAACAATTTGCAATCATCACATTGTTTAAAGAGATCGGAGTCACCTAGTGCAG	5330 fluorescence intensity (a.u.)
TCATTAACACATAATTAATTAAGTACTCCCTCCGTATTTTCGGAGTCACCTAGTGCAG	20200 fluorescence intensity (a.u.)
CTCTCGCTCGCCATGATTGATCGAGCTCCACCTGCCAATTCGGAGTCACCTAGTGCAG	12900 fluorescence intensity (a.u.)
GATTCCCTTCTTTTCTTTGGTTGATTTCTTTCTGTATTTCCGGAGTCACCTAGTGCAG	5880 fluorescence intensity (a.u.)
TCTAATTACTTCATGATTTGATAATTTGGTGTTACAGTAACGGAGTCACCTAGTGCAG	52400 fluorescence intensity (a.u.)
CATGATTGAAACATTACTTGATGGCTTCTGGTCCTACCCACGGAGTCACCTAGTGCAG	53900 fluorescence intensity (a.u.)
AGAAATTGTGTGATTTATTGTAGTGTGTAGAAATTTATAGCGGAGTCACCTAGTGCAG	11700 fluorescence intensity (a.u.)
ATATAGATTTACGTTGGATTTATACTGATTCTAACCAAATCGGAGTCACCTAGTGCAG	13600 fluorescence intensity (a.u.)
TGTTAACTAATTAAATACCCATTATCAAACATTTAATTGACGGAGTCACCTAGTGCAG	22900 fluorescence intensity (a.u.)
ATGATTGTGATTTATATTTTGAAATAAAGAGAGTAGTAATCGGAGTCACCTAGTGCAG	50500 fluorescence intensity (a.u.)
GTCCGTAATTGATCATATTTATCATTTAAATTACTCAGTGCGGAGTCACCTAGTGCAG	61900 fluorescence intensity (a.u.)
